SENP7 inh: SENP7 protease inhibitors, primary screen, biochemical, luminescence, uHTS. recombinant SENP7, Z-RLRGG-aminoluciferin luminescence, 40 min. inhibition, % at 5 µM. hit rate 1.5% among 330,000;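 active = inhibition above about 50% at the single test dose, limit read from the data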;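 note: plate controls were DMSO with enzyme for no effect and no enzyme buffer wells for full effect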
Target sequence (Q9BQF6 706-1050 limits assumed): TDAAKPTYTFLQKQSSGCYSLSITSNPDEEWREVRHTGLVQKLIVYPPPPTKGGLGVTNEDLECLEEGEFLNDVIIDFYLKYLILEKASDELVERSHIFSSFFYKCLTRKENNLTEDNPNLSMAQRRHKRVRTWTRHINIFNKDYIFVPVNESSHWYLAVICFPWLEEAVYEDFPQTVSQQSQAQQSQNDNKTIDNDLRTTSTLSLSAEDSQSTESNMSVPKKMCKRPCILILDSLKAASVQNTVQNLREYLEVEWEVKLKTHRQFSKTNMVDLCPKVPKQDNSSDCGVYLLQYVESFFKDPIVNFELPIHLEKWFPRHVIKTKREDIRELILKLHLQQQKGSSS
SENP8 block-1: SENP8 protease inhibitors, primary screen, biochemical, luminescence. Sentrin-specific protease 8 (Homo sapiens), Q96LD8. purified SENP8, Z-RLRGG-aminoluciferin cleavage. inhibition, % at 10 µM. hit rate 1.2% among 330,000; in the data active = inhibition above about 50%
SENP6 inh: SENP6 protease inhibitors, primary screen, biochemical, luminescence, uHTS | hit rate 1.8% among 330,000 | Recombinant SENP6 catalytic domain, aminoluciferin luminescence | Sentrin-specific protease 6 (Homo sapiens), Q9GZR1 | AID 2599, 2010 | inhibition, % at 10 µM;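 active = inhibition above about 50% at the single tested dose, limit read from the data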;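 note: plate controls were DMSO wells with enzyme for no effect and DMSO wells lacking enzyme for full effect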
SENP8 block-2: human SENP8 protease inhibitors, primary screen, biochemical, fluorescence, Nedd8 protein substrate, uHTS. Sentrin-specific protease 8 (Homo sapiens), Q96LD8. recombinant SENP8. inhibition, % at 20 µM. hit rate 0.64% among 360,000. AID 602440, 2012; in the data active = inhibition mostly above about 40%, no sharp cut-off; inactive = mostly below about 27%
Platelet DG rel: inhibitors of platelet dense granule secretion, primary screen, cell-based, MLPCN, human platelets | inhibition, %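 (compounds screened at 7.5 µM in platelet-rich plasma)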 | hit rate 0.22% among 300,000 | AID 1663, 2009 | human platelet-rich plasma, SFLLRN dense granule ATP release, luminescence;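 active = mean replicate score, as percent of positive control, at or above 50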
SENP8 conf: SENP8 protease inhibitors, retest, confirmation, biochemical, luminescence, single concentration; shares compounds with SENP7 inh; Recombinant SENP8, Z-RLRGG-aminoluciferin luminescence, 60 min; inhibition, % at 12.5 µM; hit rate 40% among 6,200; AID 488912, 2010;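 active = mean inhibition across replicates above about 50%, limit read from the data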
SENP6 confirm: SENP6 protease inhibitors, confirmation, biochemical, luminescence, single concentration. recombinant SENP6, Z-RLRGG-aminoluciferin luminescence. hit rate 58% among 6,200. shares compounds with SENP7 inh. inhibition, % at 12.5 µM
SENP7 conf: SENP7 protease inhibitors, retest, confirmation, biochemical, luminescence, single concentration | shares compounds with SENP7 inh | inhibition, % at 12.5 µM | recombinant SENP7, Z-RLRGG-aminoluciferin luminescence, 40 min | hit rate 69% among 6,200
Casp3 select: caspase-3 protease inhibitors, confirmation, selectivity assay for SENP inhibitor project, biochemical, single concentration. AID 488918, 2010. hit rate 60% among 6,200. purified caspase-3, Z-DEVD-aminoluciferin luminescence, 60 min. shares compounds with SENP7 inh. inhibition, % at 12.5 µM;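 active = mean inhibition above about 50%, limit read from the data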;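 note: plate controls were enzyme with DMSO for no effect and wells without caspase-3 for full effect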
Target sequence (P42574 28-227 limits assumed): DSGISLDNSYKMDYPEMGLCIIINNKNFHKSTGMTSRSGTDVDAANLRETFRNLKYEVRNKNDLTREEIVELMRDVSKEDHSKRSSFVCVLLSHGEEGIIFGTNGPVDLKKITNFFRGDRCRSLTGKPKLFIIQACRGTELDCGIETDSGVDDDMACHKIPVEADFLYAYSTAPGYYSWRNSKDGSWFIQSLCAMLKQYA
SENP luc ctr: interferes with luciferase luminescence in SENP counter-screen; shares compounds with SENP7 inh; Pre-incubated SENP8/Z-RLRGG-aminoluciferin, luciferase luminescence interference; inhibition, % at 12.5 µM; hit rate 39% among 6,200; AID 488919;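 active = mean inhibition above about 50% when retested at one dose, limit read from the data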;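 note: plate controls were DMSO wells with completed reaction for no effect and substrate without enzyme for full effect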
The depositor's hits bear a star; i = inactive; / = no result shown. Hits are enriched below; roughly 2.4% of the tested compounds scored in any of these assays.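 Rule for the calls, unless noted: active = mean inhibition above about 50% in the one-dose retest (limit read from the data); inactive = the rest.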

SMILES	SENP7 inh	SENP8 block-1	SENP6 inh	SENP8 block-2	Platelet DG rel	SENP8 conf	SENP6 confirm	SENP7 conf	Casp3 select	SENP luc ctr
O=C(O)/C=C/c1ccc(O)c(O)c1	-4	2	-1	-22	0	/	/	/	/	/
COc1cccc(NC(=O)c2ccc3c(c2)N(C)CCS3)c1	96*	94*	91*	-466	24	95*	96*	100*	94*	96*
COc1ccc(/C=C/c2nc(-c3ccccc3O)n[nH]2)cc1OC	43	-4	67*	-117	-31	65*	63*	85*	19	48
Cc1c(C(=O)O)sc(S(=O)(=O)N2CCN(C(=O)CCc3ccccc3)CC2)c1C(=O)O	-8	-13	-19	5	/	/	/	/	/	/
CC1CCc2c(sc(NC(=O)c3ccco3)c2C(=O)O)C1 (configuration not stated)	5	62*	78*	-107	1	78*	72*	88*	66*	65*
CCOc1ccccc1OCCC(=O)N1CCN(S(=O)(=O)c2ccccc2[N+](=O)[O-])CC1	-2	1	13	34	/	/	/	/	/	/
O=C(Nc1nccs1)c1sc2ccccc2c1Cl	71*	75*	88*	-88	8	2	58*	91*	70*	7
O=C1C(=O)c2ccccc2C(O)=C1c1ccccc1F	4	0	-17	12	12	/	/	/	/	/
COc1ccc(N2CCN(C(=S)Nc3cc(C)ccc3C)CC2)cc1	81*	9	-11	11	4	-2	2	9	4	0
CCOc1ccc2nc(NC(=O)c3ccc(C)o3)sc2c1	98*	94*	96*	-428	61*	3	95*	102*	91*	10
CN(C)c1ccc(/C=N/n2ncc3ccccc32)cc1	2	68*	76*	-252	7	-5	85*	97*	70*	43
C[C@H](CO)N1C[C@H](C)[C@@H](CN(C)C(=O)Nc2ccc3c(c2)OCO3)Oc2ccc(NS(=O)(=O)c3cn(C)cn3)cc2C1=O	4	-4	2	2	/	/	/	/	/	/
COc1cccc(-c2cn3nc(C)c(C)nc3n2)c1	-3	60*	83*	i	74*	90*	93*	101*	97*	61*
C/C(=N\NC(=O)c1cccnc1)c1ccc(C)c([N+](=O)[O-])c1	1	3	-20	6	15	/	/	/	/	/
Cc1ccc(Nc2nnc(SCC3CCCCO3)s2)cc1 (configuration not stated)	-13	-15	-10	6	-6	/	/	/	/	/
Cc1ccc2cc(NC(=O)c3ccccc3)ccc2n1	64*	53*	62*	3	5	8	43	81*	74*	63*
Cc1cc(=O)n(C(C)c2ccccc2)n1C(C)c1ccccc1 (configuration not stated)	/	/	/	11	/	/	/	/	/	/
COCC(=O)Nc1ccc(OCc2ccccc2)cc1	39	16	30	14	-8	/	/	/	/	/
O=C(Nc1ccc2c(c1)OCCO2)c1ccc2nccnc2c1	2	39	53*	16	16	50*	48	82*	80*	60*
CC(C)(C)c1ccc(C(=O)NNC(=O)CNC(=O)c2cccs2)cc1	-7	-6	-26	1	/	/	/	/	/	/
Cc1ccc(C(=O)Nc2ccc3c(c2)CCC3)o1	80*	68*	82*	9	4	72*	68*	92*	82*	78*
Cc1ccc(N=Cc2sc(O)c3ccccc23)cc1	76*	86*	68*	-60	2	90*	92*	100*	74*	47
CCOc1ccc(-n2ccc(=O)c(C(=O)O)n2)cc1	4	-8	-4	-27	3	/	/	/	/	/
Cc1cc(N2C(=O)C(O)=C(C(=O)c3cc4ccccc4o3)C2c2cccs2)no1 (configuration not stated)	5	-3	-8	-18	-15	/	/	/	/	/
O=C(/C=C/Nc1ccccc1)c1ccc(Cl)cc1Cl	87*	83*	3	-39	9	89*	92*	98*	82*	64*
SMILES	SENP7 inh	SENP8 block-1	SENP6 inh	SENP8 block-2	Platelet DG rel	SENP8 conf	SENP6 confirm	SENP7 conf	Casp3 select	SENP luc ctr
O=C(/C=C/Nc1ccc(Br)cn1)c1cccc(OC(F)F)c1	62*	49	40	-263	/	15	31	34	17	1
COc1ccc(NC(=O)CN(C)C(=O)CNC(=O)c2cccs2)cc1	6	-7	-17	4	0	/	/	/	/	/
COc1ccc(C(=O)Nc2ccc(Cl)c(Cl)c2)c(OC)n1	51*	-6	12	9	-4	18	14	25	34	14
O=C(O)CC(CC(=O)Nc1ccc(-n2ccc(C(F)(F)F)n2)cc1)c1ccccc1 (configuration not stated)	3	5	1	5	-15	/	/	/	/	/
C=C(C)C(=O)Nc1ccc2nn(-c3ccccc3O)nc2c1	/	/	/	-4	/	/	/	/	/	/
O=CN1c2ccccc2CSc2ccccc21	-9	-7	-29	38	7	/	/	/	/	/
O=C(O)c1nccnc1C(=O)Nc1ccc(Cl)cn1	2	11	97*	11	-7	-9	-7	-6	6	5
Nc1ccc2c(c1)C(=O)c1ccccc1C2=O	4	31	53*	9	-9	55*	50*	80*	54*	8
CC(C)(C)c1ccc(C(=O)O/N=C(\N)c2ccccn2)cc1	98*	94*	97*	14	29	86*	98*	102*	95*	76*
CC(C)=CCC(C)(C)/C=N/NC(N)=O	4	9	-7	10	-10	/	/	/	/	/

Source: PubChem
